Assay results: paper PMC4336329 (PLoS ONE, 2015)
The whole screen tested about 310,000 compounds, of which about 14,000 (4.5%) showed an effect of 50% or more. Effects have a minus sign here. Shown is part of a subset that was picked to be rich in strong results.

target: human ether-à-go-go-related gene (hERG) potassium channel (human, UniProt Q12809); test: primary screen, population patch clamp on CHO cells stably expressing hERG; higher = less effect of the substance
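Further: peak tail current of the secondary pulse compared with the same well before compound.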

Sequence of human ether-à-go-go-related gene (hERG) potassium channel (Q12809 whole entry, looked up): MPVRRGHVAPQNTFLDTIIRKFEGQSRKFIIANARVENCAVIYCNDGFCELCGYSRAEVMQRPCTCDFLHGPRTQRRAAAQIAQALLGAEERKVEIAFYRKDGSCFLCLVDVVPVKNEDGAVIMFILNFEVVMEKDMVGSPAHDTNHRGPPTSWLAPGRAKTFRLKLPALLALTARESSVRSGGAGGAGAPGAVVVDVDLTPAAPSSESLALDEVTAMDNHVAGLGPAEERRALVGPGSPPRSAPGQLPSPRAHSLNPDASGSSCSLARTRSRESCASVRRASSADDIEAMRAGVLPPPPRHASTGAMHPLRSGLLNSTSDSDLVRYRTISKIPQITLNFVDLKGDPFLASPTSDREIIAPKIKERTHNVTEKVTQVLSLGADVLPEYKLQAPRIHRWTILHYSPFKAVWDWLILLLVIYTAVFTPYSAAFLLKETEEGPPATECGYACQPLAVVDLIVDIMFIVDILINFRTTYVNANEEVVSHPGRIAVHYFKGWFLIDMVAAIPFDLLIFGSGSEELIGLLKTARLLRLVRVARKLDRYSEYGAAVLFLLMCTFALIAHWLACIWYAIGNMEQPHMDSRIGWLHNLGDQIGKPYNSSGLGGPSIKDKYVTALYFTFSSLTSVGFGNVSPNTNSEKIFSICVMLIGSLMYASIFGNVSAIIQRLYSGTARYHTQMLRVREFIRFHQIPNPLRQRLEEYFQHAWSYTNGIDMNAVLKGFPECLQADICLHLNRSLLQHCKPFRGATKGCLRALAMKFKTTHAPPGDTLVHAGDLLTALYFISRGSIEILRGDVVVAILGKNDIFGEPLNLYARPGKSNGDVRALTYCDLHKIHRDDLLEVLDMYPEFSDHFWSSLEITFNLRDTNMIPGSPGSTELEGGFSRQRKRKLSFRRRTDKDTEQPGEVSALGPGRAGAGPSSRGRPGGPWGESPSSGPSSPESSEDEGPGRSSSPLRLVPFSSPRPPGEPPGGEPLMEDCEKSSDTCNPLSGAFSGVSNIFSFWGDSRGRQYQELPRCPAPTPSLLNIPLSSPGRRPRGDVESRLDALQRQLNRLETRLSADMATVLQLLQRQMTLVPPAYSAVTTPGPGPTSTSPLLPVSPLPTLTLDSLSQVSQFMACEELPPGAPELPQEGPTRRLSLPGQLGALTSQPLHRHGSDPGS

In order of falling “hERG current change (%, negative = inhibition) at 10uM” value:
1. CN(CC(=O)OCC(N)=O)S(=O)(=O)c1ccc(Cl)cc1  33.6%
2. O=c1cc([O-])n(Cc2ccc(F)cc2)c(=O)[nH]1.[NH4+]  21.7%
3. CC(C)OCCCNC(=O)c1ccc2c(=O)n(Cc3ccc4c(c3)OCO4)c(=S)[nH]c2c1  21.3%
4. CC(=O)CCCCn1cnc2c1c(=O)n(C)c(=O)n2C  20.7%
5. COc1ccc(C(=O)C2CCCN(C(=O)Cn3ccc(C)n3)C2)cc1OC (centres unmarked)  19.1%
6. COc1ccc(C2=NC(CO)(CO)CO2)cc1  19%
7. CC(=O)NC1C(OCc2ccccc2)OC2COC(C)(C)OC2C1O (centres unmarked)  18.3%
8. Cc1sc2ncnc(NCC(O)c3ccccc3)c2c1C (centres unmarked)  17.7%
9. Nc1ccc(N=Nc2ccccc2)c2cccnc12  17.2%
10. COc1cccc(OC)c1C(=O)NC(=S)N1CCOCC1  17.2%
11. Cc1ccc(C)c(S(=O)(=O)Nc2ccc(C(N)=O)cc2)c1  14.9%
12. COCCN(C(=O)CCC(=O)Nc1cc(C)on1)C(C(=O)NC1CCCC1)c1ccccc1C (centres unmarked)  14.7%
13. CCOCCCN1CN(Cc2ccccc2)CNC1=S  14.3%
14. CC1(C)CC(=O)c2c(Cc3ccccc3)noc2C1  12.1%
15. O=C(O)c1ccc[nH]c1=S  10.3%
16. Cc1sc2ncnc(N[C@@H](CCC(=O)O)C(=O)O)c2c1C  10.1%
17. Cc1cc(Br)ccc1NC(=O)c1cnc(N2CCN(c3ccccn3)CC2)c2ccccc12  10%
18. Cc1sc2nc(SCC(=O)Nc3c(C)n(C)n(-c4ccccc4)c3=O)n(C)c(=O)c2c1C  9.4%
19. CCN(c1cccc(C)c1)S(=O)(=O)c1cnc[nH]1  9.23%
20. COC(=O)c1sccc1NC(=S)NCc1ccc(Cl)cc1  9.11%
21. COc1ccc(C(=O)C2CCCN(C(=O)CSC)C2)cc1OC (centres unmarked)  8.85%
22. C#CCN1CCN(c2cccc(C(F)(F)F)c2)CC1  8.78%
23. C=CCn1c(SCC(=O)Nc2ccccc2)nc2scc(-c3cccs3)c2c1=O  8.69%
24. CNS(=O)(=O)c1ccc(NC(=S)Nc2ccc3c(c2)OCO3)cc1  8.16%
25. Cc1cc(C(=O)CSc2nnc(-c3ccc(Cl)cc3)n2C)c(C)n1CC1CCCO1 (centres unmarked)  8.08%
26. COc1ccc(OC)c(N(CC(=O)NCC2CCCO2)S(=O)(=O)c2ccccc2)c1 (centres unmarked)  8.03%
27. NC(=O)c1cc(-c2csc(NCCc3ccccc3)n2)ccc1O  6.05%
28. Cc1ccc(OCC(=O)N/N=C/c2ccncc2)cc1C  5.75%
29. CCOC(=O)c1sc2ncnc(NCC(c3cccs3)N(C)C)c2c1C (centres unmarked)  5.57%
30. c1ccc(-c2nnsc2Sc2ccccn2)cc1  3.35%
31. Cc1nc(NCc2ccc(S(N)(=O)=O)cc2)c2c(C)c(C)sc2n1  2.83%
32. N#C/C(=C\c1ccc(F)cc1)C(=O)Nc1ccccn1  2.68%
33. CNC(=O)C(Sc1nc(C)nc2c1oc1ccccc12)C(C)=O (centres unmarked)  2.63%
34. CCOC(=O)Cn1c2c(c(-c3ccccc3OC)cc1=O)CCCC2  2.38%
35. CCOC(=O)CN1C(=O)/C(=C/c2ccc(Cl)cc2)Oc2ccccc21  2.31%
36. Cn1c(N)c(C(=O)COc2ccc(Cl)cc2Cl)c(=O)n(C)c1=O  2.07%
37. O=C(COc1ccc2ccccc2c1)N/N=C/C1CC=CCC1 (centres unmarked)  1.93%
38. Cc1ccc(C)c(NC(=S)NNC(=O)c2csc(C)c2C)c1  1.72%
39. COc1ccccc1C(=O)NCC(c1cccs1)N1CCc2ccccc21 (centres unmarked)  1.26%
40. O=C(c1cc(F)ccc1F)C1CCCN(Cc2cc(Cl)ccc2O)C1 (centres unmarked)  0.916%
41. Cc1cc(C)cc(CC2CC(=O)N(c3cc(C)on3)C2=O)c1 (centres unmarked)  0.808%
42. CCN(CC)S(=O)(=O)c1cccc(C(=O)Nc2nc3cc4c(cc3s2)OCCO4)c1  0.652%
43. CNC(=O)CN(c1cc(C)ccc1OC)S(=O)(=O)c1ccc(C)cc1  -0.703%
44. CC(NC(=O)C1CCN(S(=O)(=O)c2ccc(Br)s2)CC1)c1ccccc1 (centres unmarked)  -0.752%
45. Cn1c(N)c(C(=O)COC(=O)CSc2ccc3ccccc3c2)c(=O)n(C)c1=O  -1.77%
46. CC(=O)c1c(C)[nH]c(C(=O)COC(=O)CNS(=O)(=O)c2ccccc2)c1C  -2.66%
47. O=C1COc2ccc(-c3n[nH]c(=O)c4ccccc34)cc2N1  -2.91%
48. CCOC(=O)c1c(NC(=O)Cn2nc(C(F)(F)F)cc2C)sc2c1CCC2  -4.65%
49. O=C(CCN1C(=O)c2ccccc2S1(=O)=O)Nc1cccc2ccccc12  -5.33%
50. COc1ccccc1CNC(=O)CCNC(=O)C1CCN(S(=O)(=O)c2ccccc2)CC1  -7.65%
51. COCCN(C(=O)CSc1nnc(Nc2ccc(C)cc2)s1)c1c(N)n(CC(C)C)c(=O)[nH]c1=O  -7.66%
52. O=C(NCc1ccccc1)C1CCCN1S(=O)(=O)c1ccc(Cl)cc1 (centres unmarked)  -7.85%
53. FC(F)(F)c1cccc(N2CCN(Cc3cccnc3)CC2)c1  -8.03%
54. COc1ccc(/C=N/Nc2ncnc3sc(C)c(C)c23)cc1  -8.19%
55. Cc1noc(C)c1COC(=O)c1ccc(N(C)C)cc1  -9.83%
56. Cn1ncc2c(NCc3ccccc3)ncnc21  -11%
57. Cn1c(N)c(C(=O)COC(=O)CCCOc2ccc(Cl)cc2Cl)c(=O)n(C)c1=O  -12.2%
58. Cc1sc2ncnc(NCC3COc4ccccc4O3)c2c1C (centres unmarked)  -13.6%
59. Cc1nc(N(C)Cc2ccccc2)c2c(C)c(C)sc2n1  -14.8%
60. CCOc1cc(CN2CCN(c3cccc(C(F)(F)F)c3)CC2)ccc1OC  -16.6%
61. NC(=O)NC(=O)C(c1ccccc1)N1CCN(S(=O)(=O)Cc2ccccc2)CC1 (centres unmarked)  -18.9%
62. Cc1cc(/C=C(\C#N)C(=O)NCc2ccco2)c(C)n1-c1cccnc1  -23.2%
63. Cc1ccccc1/C=C1\Sc2ccc(C(=O)N3CCN(c4ccccn4)CC3)cc2N(C)C1=O  -26.1%
64. O=C(c1cccc(C(F)(F)F)c1)C1CCCN(Cc2ccccc2O)C1 (centres unmarked)  -29%
65. Cn1cc(CN2CCCC(C(=O)c3cc(F)ccc3F)C2)c2ccccc21 (centres unmarked)  -31.1%
66. C=CCn1c(SCC(=O)Nc2c(C)n(C)n(-c3ccccc3)c2=O)nc2sc(C)c(C)c2c1=O  -31.4%
67. C=CCn1c(SCC(=O)Nc2c(C)n(C)n(-c3ccccc3)c2=O)nc2ccccc2c1=O  -32.9%
68. Cn1c(N)c(C(=O)COC(=O)CSc2ccccc2)c(=O)n(C)c1=O  -33.6%
69. COc1ccc(C(CNC(=O)C(CCSC)NC(=O)c2ccccc2Cl)N2CCCC2)cc1 (centres unmarked)  -34.9%
70. O=C(c1cccc(S(=O)(=O)NCCOc2ccccc2)c1)N1CCN(c2ncccn2)CC1  -37.6%
71. CC(=O)Nc1ccc(CN2CCN(c3cccc(C(F)(F)F)c3)CC2)cc1  -38%
72. CC(C)[C@H](NS(=O)(=O)c1ccc(Cl)cc1)C(=O)OCC(=O)c1c(N)n(C)c(=O)n(C)c1=O  -39.9%
73. Cc1sc2ncnc(NCC(c3ccccc3)N(C)C)c2c1C (centres unmarked)  -40.1%
74. COc1cccc(O)c1CN1CCCC(C(=O)c2sccc2C)C1 (centres unmarked)  -45.9%
75. COc1ccc(CCNC(=O)CN2CCN(c3cccc(C(F)(F)F)c3)CC2)cc1  -46.3%
76. CCOc1cccc(CN2CCN(c3cccc(C(F)(F)F)c3)CC2)c1O  -46.6%
77. Cc1ccc(S(=O)(=O)N(C)CC(=O)OCC(=O)c2c(N)n(C)c(=O)n(C)c2=O)cc1  -47.1%
78. CCOc1ccccc1CN1CCCC(C(=O)c2cc(F)ccc2F)C1 (centres unmarked)  -50.8%
79. NC(=O)NC(=O)C(c1ccccc1)N1CCN(S(=O)(=O)c2ccc(Br)s2)CC1 (centres unmarked)  -52.2%
80. C=CCn1c(SCC(=O)Nc2c(C)n(C)n(-c3ccccc3)c2=O)nc2sc(C)c(-c3ccccc3)c2c1=O  -54%
81. COc1ccccc1C(CNc1ncnc2sc(C)c(C)c12)N(C)C (centres unmarked)  -55.4%
82. C=CCn1c(SCC(=O)Nc2c(C)n(C)n(-c3ccccc3)c2=O)nc2scc(-c3ccccc3)c2c1=O  -56%
83. COc1ccc(C(CNc2ncnc3sc(C)c(C)c23)N(C)C)cc1 (centres unmarked)  -56.4%
84. CC(=O)c1c(C)[nH]c(C(=O)COC(=O)CN(C)S(=O)(=O)c2ccc(Cl)cc2)c1C  -57.8%
85. FC(F)(F)c1cccc(N2CCN(Cc3ccoc3)CC2)c1  -60.4%
86. Cn1c(N)c(C(=O)COC(=O)CSc2ccc(Cl)cc2)c(=O)n(C)c1=O  -61.2%
87. COc1ccc(C(=O)C2CCCN(Cc3c(O)cccc3OC)C2)cc1OC (centres unmarked)  -63.1%
88. Nc1ccc(CCN2CCN(c3cccc(C(F)(F)F)c3)CC2)cc1  -67.2%
89. CCOc1cccc(CN2CCCC(C(=O)c3cccc(C(F)(F)F)c3)C2)c1O (centres unmarked)  -67.9%
90. CN(CC(=O)OCC(=O)c1c(N)n(C)c(=O)n(C)c1=O)S(=O)(=O)c1ccc(Cl)cc1  -69.3%
91. CC(Oc1ccc(Cl)cc1Cl)C(=O)OCC(=O)c1c(N)n(C)c(=O)n(C)c1=O (centres unmarked)  -71.2%
92. Cc1sc2ncnc(NCC(O)c3ccc([N+](=O)[O-])cc3)c2c1C (centres unmarked)  -71.6%
93. CCOc1cc(CN2CCN(c3cccc(C(F)(F)F)c3)CC2)ccc1O  -73%
94. Cc1nc(NCC(c2ccccc2)N(C)C)c2c(C)c(C)sc2n1 (centres unmarked)  -77.1%
95. COc1ccc(C(=O)C2CCCN(Cc3nc4ccccc4nc3C)C2)cc1OC (centres unmarked)  -84.9%
